From PubChem
CYP2C9 inhib = blocks human cytochrome P450 2C9; AID 777; inhibition, % at 5 µM; CYP2C9 Supersomes, luciferin-H conversion, luminescence; P11712; 96,000 tested, 20% active;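 active = blocking of liver enzyme CYP2C9 beyond about 50% at 5 µM, limit read from the data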
Target sequence (P11712 whole entry, looked up): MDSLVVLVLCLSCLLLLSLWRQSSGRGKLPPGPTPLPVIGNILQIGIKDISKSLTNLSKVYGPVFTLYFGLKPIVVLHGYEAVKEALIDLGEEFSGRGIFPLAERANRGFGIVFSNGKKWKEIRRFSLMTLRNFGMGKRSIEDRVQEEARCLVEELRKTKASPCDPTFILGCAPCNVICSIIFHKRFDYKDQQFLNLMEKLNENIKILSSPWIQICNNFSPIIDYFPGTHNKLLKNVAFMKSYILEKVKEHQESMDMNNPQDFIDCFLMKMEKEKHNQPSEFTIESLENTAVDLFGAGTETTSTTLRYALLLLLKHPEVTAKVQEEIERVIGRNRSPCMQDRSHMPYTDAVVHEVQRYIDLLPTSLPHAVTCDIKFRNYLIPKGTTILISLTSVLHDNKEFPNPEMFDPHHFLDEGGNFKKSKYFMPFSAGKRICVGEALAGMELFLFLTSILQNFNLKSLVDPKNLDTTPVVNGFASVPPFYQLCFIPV
CD11b adhes inh = blocks human CD11b/CD18 adhesion to fibrinogen. P05107+P11215. AID 1497. inhibition, % at 10 µM. K562 CD11b/CD18 adhesion to fibrinogen, ATPlite luminescence; Mn2+ added to activate the integrin. 93,000 tested, 0.54% active;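 active = primary inhibition of 50% or more at 10 µM, then 40% or more on retest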
CD11b adhes enh = increases human CD11b/CD18 adhesion to fibrinogen. P05107+P11215. K562 CD11b/CD18 adhesion to fibrinogen, ATPlite luminescence. activation, % at 10 µM. 93,000 tested, 0.07% active;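 active = 10 µM primary screen giving 50% or more activity, confirmed by 40% or more on retest at that dose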
CYP2C19 inhib = inhibitors of human CYP2C19; CYP2C19 Supersomes, luciferin-H EGE luminescence, 30 min; inhibition, % at 5 µM; 96,000 tested, 21% active;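 active = CYP2C19 inhibition above a set limit at 5 µM in the primary screen, cut at about 50% in these data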;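 also: plate controls were negative control wells for no effect and 2.5 mM tranylcypromine positive control for full effect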
CYP2C19 activ = cytochrome P450 2C19 (human) activation. recombinant CYP2C19, luciferin-H EGE luminescence; stronger effect = higher value; 0 = fully inhibited enzyme, 1 = untreated enzyme. 96,000 tested, under 10 active. AID 1025. P33261. activation factor at 5 µM;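 active = activation factor of at least 2 at 5 µM in the primary screen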;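 also: 0 = wells with 2.5 mM tranylcypromine and 1 = vehicle-only wells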
CYP2C9 act = activators of human CYP2C9 | recombinant CYP2C9, luciferin-H conversion, luminescence; stronger effect = higher value; factor 1 = untreated enzyme, 0 = blocked | activation factor at 5 µM | AID 1024 | 96,000 tested, 1.4% active;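 active = activation factor of 2 or more for CYP2C9 at a 5 µM dose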;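 also: 0 = sulfaphenazole-blocked wells and 1 = vehicle-only wells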
Starred values were filed as active, the others as inactive; . = no result given. This is a sample that favours compounds with a hit; in the whole collection about 28% have one here.

SMILES | CYP2C9 inhib | CD11b adhes inh | CD11b adhes enh | CYP2C19 inhib | CYP2C19 activ | CYP2C9 act
O=C(CSc1nc2ccccc2c(=O)n1Cc1ccco1)c1ccc(F)cc1 | 52* | -5 | -2 | 8 | 0.9 | 0.5
CCOC(=O)c1ccc(CSc2nnc(N)s2)cc1 | 65* | 0 | 1 | 70* | 0.3 | 0.3
O=C1c2[nH]nc(-c3ccccc3O)c2C(c2ccc(F)cc2)N1Cc1ccco1 (configuration not stated) | 97* | 3 | 2 | 84* | 0.2 | 0
COc1ccc(Br)cc1CN(C)CC(=O)Nc1c(Cl)cccc1Cl | . | 24 | 1 | . | . | .
CC(=C1C(=O)c2ccccc2C1=O)N1CCc2ccccc2C1 | 63* | -24 | 0 | 81* | 0.2 | 0.4
COC(=O)COc1ccc(S(=O)(=O)Nc2ccc3c(c2)OCO3)cc1Cl | 70* | 14 | 2 | 98* | 0 | 0.3
CCOc1ccc(C(=O)N2CCC(C(=O)c3ccc4c(c3)OCCO4)CC2)cc1 | 55* | -7 | 4 | 85* | 0.2 | 0.4
O=C(Nc1ccc(N2CCOCC2)c(F)c1)c1ccncc1 | 65* | -6 | -1 | 52* | 0.5 | 0.4
O=C(O)c1cccc(S(=O)(=O)N2CCSCC2)c1 | -21 | 12 | -3 | -18 | 1.2 | 1.2
COCCCn1c(SCC(=O)NC2CCCCC2)nnc1-c1ccncc1 | -7 | -8 | 0 | 38 | 0.6 | 1.1
COc1ccccc1NC(=O)CN1CCCCC1 | 37 | -4 | -2 | 6 | 0.9 | 0.6
COC(=O)c1cccc(Nc2nc3ccccc3nc2C)c1 | 44 | 24 | -5 | 14 | 0.9 | 0.6
CCC1Oc2ccc(C)cc2N(CC(=O)NCCN2C(C)CCCC2C)C1=O (configuration not stated) | -8 | 2 | -1 | -1 | 1 | 1.1
CCSc1nnc(NC(=O)CCNS(=O)(=O)c2cc(Br)cnc2N)s1 | 62* | -6 | 0 | 43 | 0.6 | 0.4
Cc1cc(NC(=O)CSc2nnc(-c3ccc(Br)o3)n2Cc2ccccc2)no1 | 66* | 7 | -3 | 58* | 0.4 | 0.3
CCc1nc(SCC(=O)Nc2nnc(CC)s2)c2c(C)c(C)sc2n1 | 11 | -16 | 72 | -2 | 1 | 0.9
CCOC(=O)c1ccc(NC(=O)c2cccc(S(=O)(=O)N3CCOCC3)c2)cc1 | 5 | 40 | -3 | 18 | 0.8 | 0.9
CCCC(=O)C1=C(c2ccccc2)C(C#N)(C#N)C(C#N)=C1N | 73* | 0 | -3 | 32 | 0.7 | 0.3
Cc1ccccc1C(=O)c1cccn1CC(=O)NCCN1CCN(c2cccc(C)c2C)CC1 | 46 | 42 | 8 | 83* | 0.2 | 0.5
Cc1cc2ccccc2cc1CN1CCOCC1 | -1 | 1 | 1 | 58* | 0.4 | 1
Cc1ccc(CCN2C(=O)CCC2(C)C(=O)NCc2cccnc2)cc1 (configuration not stated) | 18 | -6 | -1 | 11 | 0.9 | 0.8
CC(NC(=O)c1ccc(-c2cc(C(F)(F)F)ccc2Cl)o1)c1ccccc1 (configuration not stated) | -62 | -4 | -2 | 6 | 0.9 | 1.6
FC(F)(F)c1nc(N2CCCC2)ncc1-c1nnnn1-c1ccccc1 | 52* | . | . | 82* | 0.2 | 0.5
N#CC1=C2SCN(c3ccc(F)cc3)CN2C(=O)CC1c1cccc(F)c1 (configuration not stated) | 30 | 1 | -2 | 15 | 0.8 | 0.7
Cc1ccc(NC(=O)Cn2c(=O)cnc3ccccc32)cc1S(=O)(=O)N(C)C | . | 15 | -6 | . | . | .
SMILES | CYP2C9 inhib | CD11b adhes inh | CD11b adhes enh | CYP2C19 inhib | CYP2C19 activ | CYP2C9 act
O=C1Nc2ccc(S(=O)(=O)N3CCOCC3)c3cccc1c23 | -18 | -14 | -5 | 59* | 0.4 | 1.2
Cc1cccc(C)c1N1C(=O)CC(N(O)c2ccccc2)C1=O (configuration not stated) | 30 | -12 | 6 | 97* | 0 | 0.7
CC1CCCC(C)N1C(=O)Cn1c(SCC(=O)NCc2ccc3c(c2)OCO3)nc2ccccc21 (configuration not stated) | 90* | -15 | -3 | 64* | 0.4 | 0.1
Cc1cc(C(=O)OCC(=O)Nc2nc(-c3ccccc3)cs2)c(C)o1 | -4 | -9 | -1 | 5 | 0.9 | 1
Cc1noc(C)c1CSc1ncnc2ccccc12 | 86* | 3 | 0 | 96* | 0 | 0.1
CCn1c(SCC(=O)NNC(=O)c2ccccc2)nnc1-c1ccncc1 | -8 | -12 | -4 | -13 | 1.1 | 1.1
COc1ccc2cc(CCNC(=O)C3CC3)c(=O)[nH]c2c1 | 7 | . | . | 4 | 1 | 0.9
N#CCSc1nnc(Cc2ccc3c(c2)OCO3)o1 | -1 | -2 | 0 | 16 | 0.8 | 1
COc1cc([N+](=O)[O-])ccc1NC(=S)Nc1cc(C(=O)OC(C)C)cc(C(=O)OC(C)C)c1 | . | 102 | -10 | . | . | .
Cc1[nH]nc(N=CC2=C(O)CC(C)(C)CC2=O)c1-c1ccc(Cl)cc1 | 33 | . | . | 18 | 0.8 | 0.7
O=C(O)c1cc(=O)cc(C(=O)O)[nH]1 | -16 | -29 | 3 | -20 | 1.2 | 1.2
CC(=O)c1ccc2c3c(cccc13)CC2 | -259 | -4 | -2 | 4 | 1 | 3.6*
N#CC1=C(SCC(=O)c2ccc(Cl)cc2)NC2=C(C(=O)CCC2)C1c1ccco1 (configuration not stated) | 97* | 6 | -10 | 99* | 0 | 0
O=C(c1cccs1)N1CCn2c1nc1ccccc12 | -12 | 1 | 0 | 4 | 1 | 1.1
CC(c1nnc(SCC(=O)N2CC(=O)Nc3ccccc32)n1Cc1ccccc1)N(C)C (configuration not stated) | 28 | 3 | -1 | 20 | 0.8 | 0.7
COCC(=O)N1CCCN(c2nc3c(C)cccc3cc2C#N)CC1 | 5 | 1 | 4 | 64* | 0.4 | 1
O=C(O)C1C2C=CC(O2)C1C(=O)NCc1ccccc1Br (configuration not stated) | 18 | 3 | -2 | 7 | 0.9 | 0.8
COCCOC(=O)c1c(C)oc2ccc(OCc3cc(C(=O)OC)oc3C)cc12 | 56* | -2 | 2 | 43 | 0.6 | 0.4
O=C(NCCc1ccc(Cl)cc1)C1CCN(C(=O)c2sccc2-n2cccc2)CC1 | 52* | -6 | -2 | 44 | 0.6 | 0.5
CCCCN1CN(S(=O)(=O)c2cccs2)c2nc3ccccc3nc21 | -2 | 2 | -2 | 2 | 1 | 1
Cc1ccc(S(=O)(=O)N(CC(O)CN2CCOCC2)c2cc(Cl)ccc2Cl)cc1 (configuration not stated) | 18 | -6 | 18 | 54* | 0.5 | 0.8
